Our source for the growth values is PubChem BioAssay (NCI).

Compounds without any hit were thinned out: in the full panel of roughly 83,000, 20% have a hit.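 Single-dose data. Exposure time 48 hours. Values below 10 considered active.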 Active and inactive are the calls of the source.

The first test concerns EKVX NSCLC. The test is described as follows: NCI-60 one-dose screen, 48 h (100 = growth as untreated, 0 = no growth, -100 = all killed). The following applies: 10 µM unless noted.
On to `Cn1ccnc1C(=O)/C=C/c1ccc(NC(=O)Nc2ccc(Cl)cc2)cc1`, for which the growth is 91.7% (inactive).
As for `C#Cc1nc(C2=C(C)/C(=N/OCc3ccccc3)CC2)cs1`, the growth was 19.4% (inactive).
The same measure, in the same setting: as for `COc1ccc(-n2c(SCC(=O)Nc3ccc(-c4nc5ccccc5[nH]4)cc3)nc3ccccc3c2=O)cc1`, the figure is 53.1% (inactive).
Same read-out and setting: for `COc1cc(OC)c(S(=O)(=O)NNC(=O)c2ccncc2)cc1C(=O)/C=C/c1ccc(C)cc1` the value was 85.7% (inactive); for `COC(=O)C(C)NS(=O)(=O)/N=C1\NC(=O)NC1=C(Cl)Cl` (stereo unspecified), 104% (inactive); for `COc1ccc(C(=O)/C=C/c2ccc(Oc3nc(NCCO)nc(N4CCOCC4)n3)c(OC)c2)cc1`, 90.1% (inactive).
The same measure, in the same setting: as for `NS(=O)(=O)c1cccc(Nc2nc(SCC(=O)c3ccc(Br)cc3)nc3ccccc23)c1`, the figure is 64.8% (inactive); as for `O=C(N/N=C/c1ccc([N+](=O)[O-])o1)c1[nH]c2ccc(Br)cc2c1-c1ccccc1`, 39.2% (inactive).
`O=C(N/N=C/c1cccs1)c1[nH]c2ccc(Br)cc2c1-c1ccccc1`: the growth was 42.2% (inactive).
On the same count and under the same terms, for `COc1cc2cc(Oc3ccc(NC(=O)c4cccc(C(F)(F)F)c4)cc3)c(C)nc2cc1OCCN1CCCCC1` the value was 93.2% (inactive); for `Cc1sc2c(c1C)c(=O)nc1c(-c3nc(-c4ccc(F)cc4)no3)n[nH]n12`, 95.2% (inactive); for `N#Cc1nc(-c2ccccc2)oc1N1CC[C@@H](CO)C1`, 98.5% (inactive).
The same measure, in the same setting: as for `Cn1ccnc1C(=O)/C=C/c1ccc(NC(=O)Nc2ccc(F)cc2)cc1`, the figure is 39.3% (inactive); as for `COc1ccc(NC2=C(Cl)C(=O)C(C)=C(C)C2=O)cc1OC`, 74.3% (inactive).
For `NS(=O)(=O)c1ccc(Nc2nc(Nc3ccccc3)nc(-n3nc(-c4ccccc4)cc3-c3ccccc3)n2)cc1`, the growth is 40.3% (inactive).
The same measure, in the same setting: as for `C#Cc1nc(C2=C(C)C(O)/C(=N/O)C2)cs1` (stereo unspecified), the figure is 91.3% (inactive); as for `Cc1ccc2c(n1)C(=O)C(Cl)=C(Nc1cccc(C(C)C)c1)C2=O`, 65% (inactive); as for `CN1CCc2c(sc3ncnc(N/N=C/c4ccc(Cl)c(Cl)c4)c23)C1`, 60.8% (inactive).
Consider `O=C(CSc1nnc(-c2ccc3nc(-c4ccc(Cl)cc4)[nH]c3c2)o1)Nc1ccc(C(=O)/C=C/c2ccc(Cl)cc2)cc1`, for which the growth is 93.8% (inactive).
On the same count and under the same terms, as for `O=C(N/N=C/c1ccc(Br)s1)c1[nH]c2ccc(Br)cc2c1-c1ccccc1`, the figure is 40.9% (inactive); as for `C#Cc1nc(C2=C(C)C(O)CC2)cs1` (stereo unspecified), 113% (inactive).
On the same count and under the same terms, as for `O=C(N/N=C/c1ccc[nH]1)c1[nH]c2ccc(Br)cc2c1-c1ccccc1`, the figure is 24.4% (inactive).
The same measure, in the same setting: as for `COc1ccc(/C=N/NC(=O)c2[nH]c3ccc(Br)cc3c2-c2ccccc2)s1`, the figure is 42.8% (inactive); as for `C/C(=N\NC(N)=O)c1c(O)sc(=O)[nH]c1=O`, 95.8% (inactive); as for `C#Cc1nc(C2=C(C)C(=O)/C(=N/OC(C)=O)C2)cs1`, 97.5% (inactive).
For `Cn1ccnc1C(=O)/C=C/c1ccc(NC(=O)Nc2ccccc2)cc1`, the growth was 16.5% (inactive).
`COc1cc(/C=C/C(=O)c2cc(OC)c(OC)c(OC)c2)ccc1OCc1ccccc1`: the growth was 51.6% (inactive).
For the compound `CC(O)C(NC(=O)C1CCCN1C(=O)CNC(=O)C1CC(=O)NCC(=O)NC(Cc2c[nH]c3ccccc23)C(=O)NC(Cc2ccc(O)cc2)C(=O)NCC(=O)NC(CO)C(=O)NC(CCC(N)=O)C(=O)NC(Cc2c[nH]c3ccccc23)C(=O)N1)C(=O)NCC(=O)NC(CCC(N)=O)C(=O)NC(CCCNC(=N)N)C(=O)NC(CC(=O)O)C(=O)O` (stereo unspecified), the growth is 100% (inactive).
The same measure, in the same setting: as for `COc1cc(/C=C/C(=O)c2cc(OC)c(OC)c(OC)c2)ccc1OCc1ccc(F)cc1`, the figure is 51.2% (inactive).
On the same count and under the same terms, as for `O=C(N/N=C/c1ccc([N+](=O)[O-])s1)c1[nH]c2ccc(Br)cc2c1-c1ccccc1`, the figure is 9.91% (active).
On the same count and under the same terms, for `N#Cc1c(-c2ccc(Cl)cc2)nc2c(-c3ccccc3)c(Nc3ccccc3)nn2c1N` the value was 60.6% (inactive); for `O=C(Oc1ccc2ccc(=O)oc2c1)c1ccc(Cl)cc1`, 99.2% (inactive).
As for `C#Cc1nc(C2=C(C)C(OC(=O)CCC(=O)O)CC2)cs1` (stereo unspecified), the growth is 99.2% (inactive).
Consider `C#Cc1nc(C2=C(C)C(=N\O)/C(=N/O)C2)cs1`, for which the growth was 95.7% (inactive).
For `O=C(N/N=C/c1ccco1)c1[nH]c2ccc(Br)cc2c1-c1ccccc1`, the growth was 37.9% (inactive).
Still for that read-out and setting: as for `COC(=O)C(Cc1ccccc1)NS(=O)(=O)/N=C1\NC(=O)NC1=C(Cl)Cl` (stereo unspecified), the figure is 104% (inactive); as for `N#Cc1ccc(/C=N/NC(=O)c2[nH]c3ccc(Br)cc3c2-c2ccccc2)s1`, 25% (inactive).
For `CCOc1ccc2nc(NC(=O)c3ccc(C(F)(F)F)cc3)sc2c1`, the growth is 102% (inactive).

The next test deals with SN12C renal. The test is described as above. As to conditions: 10 µM unless noted.
Regarding `Cn1ccnc1C(=O)/C=C/c1ccc(NC(=O)Nc2ccc(Cl)cc2)cc1`, the growth was 87.5% (inactive).
On the same count and under the same terms, for `C#Cc1nc(C2=C(C)/C(=N/OCc3ccccc3)CC2)cs1` the value was 66.6% (inactive); for `COc1ccc(-n2c(SCC(=O)Nc3ccc(-c4nc5ccccc5[nH]4)cc3)nc3ccccc3c2=O)cc1`, 62.3% (inactive); for `COc1cc(OC)c(S(=O)(=O)NNC(=O)c2ccncc2)cc1C(=O)/C=C/c1ccc(C)cc1`, 95.8% (inactive).
On the same count and under the same terms, for `COC(=O)C(C)NS(=O)(=O)/N=C1\NC(=O)NC1=C(Cl)Cl` (stereo unspecified) the value was 98.7% (inactive); for `COc1ccc(C(=O)/C=C/c2ccc(Oc3nc(NCCO)nc(N4CCOCC4)n3)c(OC)c2)cc1`, 86.2% (inactive).
The same measure, in the same setting: as for `NS(=O)(=O)c1cccc(Nc2nc(SCC(=O)c3ccc(Br)cc3)nc3ccccc23)c1`, the figure is 74.9% (inactive); as for `O=C(N/N=C/c1ccc([N+](=O)[O-])o1)c1[nH]c2ccc(Br)cc2c1-c1ccccc1`, 21.9% (inactive); as for `O=C(N/N=C/c1cccs1)c1[nH]c2ccc(Br)cc2c1-c1ccccc1`, 45.7% (inactive).
Consider `COc1cc2cc(Oc3ccc(NC(=O)c4cccc(C(F)(F)F)c4)cc3)c(C)nc2cc1OCCN1CCCCC1`, for which the growth was 76.2% (inactive).
The same measure, in the same setting: as for `Cc1sc2c(c1C)c(=O)nc1c(-c3nc(-c4ccc(F)cc4)no3)n[nH]n12`, the figure is 98.2% (inactive); as for `N#Cc1nc(-c2ccccc2)oc1N1CC[C@@H](CO)C1`, 98.1% (inactive); as for `Cn1ccnc1C(=O)/C=C/c1ccc(NC(=O)Nc2ccc(F)cc2)cc1`, 53.8% (inactive).
The same measure, in the same setting: for `COc1ccc(NC2=C(Cl)C(=O)C(C)=C(C)C2=O)cc1OC` the value was 88.9% (inactive); for `NS(=O)(=O)c1ccc(Nc2nc(Nc3ccccc3)nc(-n3nc(-c4ccccc4)cc3-c3ccccc3)n2)cc1`, 41.2% (inactive); for `C#Cc1nc(C2=C(C)C(O)/C(=N/O)C2)cs1` (stereo unspecified), 99.9% (inactive).
On to `Cc1ccc2c(n1)C(=O)C(Cl)=C(Nc1cccc(C(C)C)c1)C2=O`, for which the growth is 31.9% (inactive).
Take `CN1CCc2c(sc3ncnc(N/N=C/c4ccc(Cl)c(Cl)c4)c23)C1`: the growth was 81.2% (inactive).
As for `O=C(CSc1nnc(-c2ccc3nc(-c4ccc(Cl)cc4)[nH]c3c2)o1)Nc1ccc(C(=O)/C=C/c2ccc(Cl)cc2)cc1`, the growth is 84.9% (inactive).
Still for that read-out and setting: as for `O=C(N/N=C/c1ccc(Br)s1)c1[nH]c2ccc(Br)cc2c1-c1ccccc1`, the figure is 56.3% (inactive).
Take `C#Cc1nc(C2=C(C)C(O)CC2)cs1` (stereo unspecified): the growth is 101% (inactive).
Take `O=C(N/N=C/c1ccc[nH]1)c1[nH]c2ccc(Br)cc2c1-c1ccccc1`: the growth was 28.7% (inactive).
With `COc1ccc(/C=N/NC(=O)c2[nH]c3ccc(Br)cc3c2-c2ccccc2)s1`, the growth is 50% (inactive).
In the case of `C/C(=N\NC(N)=O)c1c(O)sc(=O)[nH]c1=O`, the growth is 97.1% (inactive).
Same read-out and setting: for `C#Cc1nc(C2=C(C)C(=O)/C(=N/OC(C)=O)C2)cs1` the value was 99% (inactive); for `Cn1ccnc1C(=O)/C=C/c1ccc(NC(=O)Nc2ccccc2)cc1`, 45.6% (inactive).
Same read-out and setting: as for `COc1cc(/C=C/C(=O)c2cc(OC)c(OC)c(OC)c2)ccc1OCc1ccccc1`, the figure is 69.7% (inactive); as for `CC(O)C(NC(=O)C1CCCN1C(=O)CNC(=O)C1CC(=O)NCC(=O)NC(Cc2c[nH]c3ccccc23)C(=O)NC(Cc2ccc(O)cc2)C(=O)NCC(=O)NC(CO)C(=O)NC(CCC(N)=O)C(=O)NC(Cc2c[nH]c3ccccc23)C(=O)N1)C(=O)NCC(=O)NC(CCC(N)=O)C(=O)NC(CCCNC(=N)N)C(=O)NC(CC(=O)O)C(=O)O` (stereo unspecified), 101% (inactive); as for `COc1cc(/C=C/C(=O)c2cc(OC)c(OC)c(OC)c2)ccc1OCc1ccc(F)cc1`, 67.9% (inactive).
Still for that read-out and setting: for `O=C(N/N=C/c1ccc([N+](=O)[O-])s1)c1[nH]c2ccc(Br)cc2c1-c1ccccc1` the value was 17.5% (inactive).
Regarding `N#Cc1c(-c2ccc(Cl)cc2)nc2c(-c3ccccc3)c(Nc3ccccc3)nn2c1N`, the growth was 77.5% (inactive).
Still for that read-out and setting: for `O=C(Oc1ccc2ccc(=O)oc2c1)c1ccc(Cl)cc1` the value was 98.7% (inactive); for `C#Cc1nc(C2=C(C)C(OC(=O)CCC(=O)O)CC2)cs1` (stereo unspecified), 101% (inactive); for `C#Cc1nc(C2=C(C)C(=N\O)/C(=N/O)C2)cs1`, 98.2% (inactive).
Same read-out and setting: as for `O=C(N/N=C/c1ccco1)c1[nH]c2ccc(Br)cc2c1-c1ccccc1`, the figure is 38.1% (inactive); as for `COC(=O)C(Cc1ccccc1)NS(=O)(=O)/N=C1\NC(=O)NC1=C(Cl)Cl` (stereo unspecified), 96.8% (inactive).
Same read-out and setting: for `N#Cc1ccc(/C=N/NC(=O)c2[nH]c3ccc(Br)cc3c2-c2ccccc2)s1` the value was 42.1% (inactive); for `CCOc1ccc2nc(NC(=O)c3ccc(C(F)(F)F)cc3)sc2c1`, 101% (inactive).
